# Most compounds without a hit are left out; they make up all but 6.8% or so of the library.
# DPM-DC inhibit – inhibitors of Streptococcus pneumoniae diphosphomevalonate decarboxylase. purified DPM-DC, PK/LDH coupled NADH fluorescence. hit rate 0.49% among 65,000. calls only at 10 µM;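 active = the 320 compounds with the highest percent inhibition in the single-dose primary screen, excluding strongly autofluorescent ones, cut at about 32% in these data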;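 note: kinetic rate of NADH fluorescence loss reporting ADP formed by the decarboxylase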
# NADH enzymes – inhibition of NAD/NADH coupling enzymes, library profiling. coupled PK/LDH NADH assays, four targets. IC50, µM (top dose mostly 10 µM), for the others: at the highest dose inhibition. hit rate 0.02% among 65,000. AID 774;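 active = single-dose screening hits from any of four coupled enzyme assays that gave an IC50 when retested across doses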;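 note: the DPM-DC format reads NADH fluorescence rather than 340 nm absorbance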
# Abs 340nm – compound absorbs light at 340 nm. compound absorbance at 340 nm, fold over control. 65,000 tested, under 10 active. fold change at 10 µM;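 active = at 10 µM dose, initial 340 nm absorbance at least 2 fold that of control wells; inactive = change under 2 fold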;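 note: initial absorbance extrapolated from kinetic A340 decline of NADH oxidation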
# Autofluor 339 – intrinsic fluorescence of library compounds, ex339/em460 – biochemical, MLSMR library, data from DPM-DC assay, artefact control, profiling panel; fluorescence fold increase at 10 µM; hit rate 5.5% among 65,000; AID 709; compound autofluorescence, ex339/em460 nm, NADH buffer; hits give high values; 1 = no-compound wells, NADH background;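 active = at 10 µM, mean starting fluorescence two-fold or more over control wells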;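 note: signal is the first read of a kinetic run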
# PMK inhibit – S. pneumoniae PMK inhibition | purified PMK, PK/LDH-coupled NADH absorbance 340 nm | inhibition, % at 10 µM | hit rate 0.49% among 65,000;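 active = top-ranked compounds by inhibition in the single 10 µM screen, taking a fixed number of the strongest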;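 note: 0% = full reaction with DMSO carrier and 100% = background rate without enzyme reaction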
# Spn MK inh – blocks S. pneumoniae mevalonate kinase | AID 555 | purified MK, PK/LDH-coupled NADH absorbance 340 nm | inhibition, % at 10 µM | hit rate 0.48% among 65,000;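 active = ranked among the strongest by inhibition in the single 10 µM screen, a fixed top-ranked set picked for dose follow-up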
# * hit, by the source's call; i = inactive; · = not tested or not shown; + = active, no number; [ ] = dose if it differs, or a comment.
SMILES,DPM-DC inhibit,NADH enzymes,Abs 340nm,Autofluor 339,PMK inhibit,Spn MK inh
COc1ccc(-c2nc(C#N)c(N3CCOCC3)o2)cc1OC,·,8.0%,1.03,3.07*,9.0,11.0*
COc1ccc(-c2c(C)nn3c(N4CCN(Cc5ccccc5)CC4)cc(C)nc23)cc1OC,i,5.0%,1.07,1.14,6.0,4.0
O=C(NC1CCCCC1)N(CCN1CCCC1)Cc1cc2cc3c(cc2[nH]c1=O)OCCO3,+,19.0%,1.03,3.59*,14.0,0.0
CCOC(=O)CC(=O)CSc1nc2c(cc1C#N)CCCCCC2,·,2.0%,1.04,2.37*,3.0,0.0
O=C(NC1CCCCC1)C1CC(=O)N(c2ccc(Cl)cc2)C1 (stereo not given),i,13.0%,1.03,1.03,28.0*,11.0
COc1cc(NC(=O)c2cc3c(C)nc4ccccc4c3o2)cc(OC)c1OC,i,10.0%,1.1,1.04,18.0,10.0
O=C(NCC1CCCO1)c1nnc(Cc2ccc(F)cc2)o1 (stereo not given),i,4.0%,1.03,1.11,11.0,0.0
Nc1cccc2c1C(=O)N(c1ccccc1)C2=O,+[fluoresces],2.0%,1,2.28*,9.0,0.0
O=C(NCCN1CCOCC1)c1cc2c(=O)n3ccccc3nc2n1Cc1ccccc1,·,9.0%,1.13,3.89*,14.0,3.0
COc1ccc(CN2CCN(c3cccc(C)c3C)CC2)cc1OC,i,21.0%,1.06,1.06,12.0,51.0*
CCCS(=O)(=O)N1CCC(C(=O)NCC2CCCO2)CC1 (stereo not given),i,1.0%,1.02,1.16,2.0,2.0
Cc1cccc(-n2nnnc2SCC(=O)c2cc(C)n(Cc3ccco3)c2C)c1,i,2.0%,1.03,1.04,3.0,3.0
COC(=O)c1c(C)cc(C)n2c1nc1ccccc12,·,16.0%,1.02,3.53*,20.0,12.0
CC1(C)Oc2ccc3ccc(=O)oc3c2-c2cnoc21,·,8.0%,1.08,2.16*,10.0,5.0
Cc1nc2c3c(-c4ccccc4)c(-c4ccccc4)oc3ncn2n1,i,5.0%,1.04,1.96,15.0,0.0
COc1ccc2[nH]c(=O)c(CN(CCCN3CCOCC3)C(=O)NCc3ccccc3)cc2c1,i,13.0%,1.05,3.27*,14.0,7.0
CCc1cc2c(CN3CCN(C)CC3)cc(=O)oc2cc1O,·,8.0%,1.05,3.75*,6.0,9.0
COc1cc2nc(NCCN3CCOCC3)n3nc(-c4ccccc4)nc3c2cc1OC,i,11.0%,1.02,2.88*,14.0,7.0
Cc1cc(NC(=O)CSc2nc3ccccc3c(=O)n2CCCC(=O)NCc2ccco2)n[nH]1,i,7.0%,0.98,1.06,14.0,6.0
CCn1cc(C(=O)OCC(=O)Nc2ccc(S(=O)(=O)N3CCCC3)cc2)c(=O)c2ccc(C)nc21,i,9.0%,1.04,1.03,21.0,5.0
CC(C)c1cc(NCCN2CCOCC2)n2c(nc3ccccc32)c1C#N,i,5.0%,1.01,1.95,2.0,3.0
O=c1cc(C(F)F)oc2c1ccc1ccccc12,·,1.0%,1,2.46*,0.0,7.0
CCc1ccc(S(=O)(=O)NCc2cn3ccsc3n2)s1,+,37.0%,1.01,1.01,7.0,10.0
Cc1cccc(S(=O)(=O)NCCC(=O)OC(C)C(=O)NC(=O)NC2CCCCC2)c1 (stereo not given),i,3.0%,1.04,1.09,9.0,0.0
CCC(NC(=O)OC(C)(C)C)C(=O)Oc1ccc2c3c(c(=O)oc2c1)CCC3 (stereo not given),·,9.0%,1.03,3.65*,9.0,9.0
SMILES,DPM-DC inhibit,NADH enzymes,Abs 340nm,Autofluor 339,PMK inhibit,Spn MK inh
COc1ccc(C(F)(F)F)cc1NC(=O)c1nc2nc(C)cc(C(F)F)n2n1,·,3.0%,1,3.03*,8.0,1.0
CCOC(=O)c1c(C)c(C(=O)NCc2ccccn2)c(C)n1CC,i,4.0%,0.99,1.11,11.0,0.0
Cc1cc(Nc2ccccc2)nc(-c2ccccc2O)n1,i,4.0%,1.12,2.17*,9.0,2.0
CCN1CCc2c(sc(N)c2C#N)C1,i,12.0%,1.04,1.65,7.0,10.0
O=C1NC(c2ccc3c(c2)OCO3)Nc2ccccc21 (stereo not given),·,9.0%,0.99,4.85*,11.0,6.0
Cc1cccc(OCc2nnc(SCc3cc(=O)n4cc(Br)ccc4n3)o2)c1,i,8.0%,1.08,1.41,8.0,6.0
Cc1cc(C)cc(CC2CC(=O)N(c3nc(C)cc(C)n3)C2=O)c1 (stereo not given),i,10.0%,0.89,1,25.0*,6.0
O=S1(=O)c2cccc3cccc(c23)N1Cc1nnc(-c2ccccc2Br)o1,i,5.0%,1,1.72,6.0,8.0
COc1ccc(N2C(=O)CCC(C(C)=O)=C2C)cc1,i,0.0%,1.07,1.09,0.0,0.0
COc1cc(C2C(C(=O)N3CCOCC3)=C(C)NC3=C2C(=O)CCC3)ccc1OC(C)=O (stereo not given),·,10.0%,1.1,3.69*,16.0,3.0
C#CC1CN(Cc2ccccc2)CC(C#C)N1C (stereo not given),i,4.0%,1.03,1.07,5.0,8.0
Cc1cccc(C)c1OCCCCc1c(C)n[nH]c1C,i,4.0%,1.01,1.15,0.0,12.0
CCOC(=O)C(C)n1cnc2c(nnn2Cc2ccc(C)cc2)c1=O (stereo not given),i,4.0%,0.98,1.01,17.0,6.0
COc1nc(-c2ccc(C)cc2)ccc1-c1noc(-c2cccnc2)n1,·,8.0%,1.04,3.5*,15.0,0.0
Cc1cccc2cc3c(NC(=O)c4ccccn4)nn(C)c3nc12,i,7.0%,1.01,2.09*,0.0,6.0
c1cc2c3c(cccc3c1)NC1(CCCCCC1)N2,·,9.0%,1.07,3.76*,7.0,11.0
Cc1ccc(-n2nc(-c3ccc(N)cc3)cc2N)cc1,i,3.0%,1.04,1.06,0.0,10.0
CC(=O)Nc1ccc(C2Nc3ccccc3C(=O)N2C2CCCCC2)cc1 (stereo not given),·,7.0%,1.04,2.23*,10.0,3.0
Cc1c(C(=O)OCC2CCCO2)[nH]c2c1C(=O)CC(c1ccc(N(C)C)cc1)C2 (stereo not given),i,13.0%,1.01,1,11.0,9.0
CC1(C)Oc2ccc3ccc(=O)oc3c2-c2cn[nH]c21,i,3.0%,1.11,1.38,6.0,0.0
O=C(NCc1ccco1)c1cc2nc(-c3ccc4c(c3)OCO4)cc(C(F)(F)F)n2n1,·,13.0%,1.04,3.7*,16.0,10.0
COC(=O)Cc1c(C)c2cc(Cl)c(OC(=O)c3ccco3)cc2oc1=O,·,7.0%,1.06,2.11*,2.0,12.0
CCCN1c2cccc3cccc(c23)S1(=O)=O,·,7.0%,1.05,2.25*,2.0,12.0
COc1ccc(-c2nnc(N)s2)cc1,i,5.0%,1.04,1.2,9.0,5.0
COCCn1cnnc1SCC(=O)c1ccc(S(=O)(=O)N2CCCC2)cc1,i,4.0%,1.01,1.21,11.0,0.0
Cc1csc(C(C#N)C(=O)c2ccc(S(=O)(=O)N3CCCC3)cc2)n1 (stereo not given),i,8.0%,1.13,0.99,25.0*,0.0

# Compound activity (PubChem)
